Test results as given in PubChem BioAssay (EPA / NIEHS).
Several values for one entry are separate records, joined by “and”; a condition that tells them apart may be missing. Equal values may be shown once. More than one record can exist for a structure, and the calls need not agree. Activity calls are given as the source filed them. The calls were made as follows: active = hit-call score of the fitted dose curve at least 0.9, where 1 is the maximum; inactive = score below 0.9.

What was measured:
Conditions in all cases: mRNA level, 48 h; actives raise or lower the signal
[1] = read-out: Glutamate-cysteine ligase regulatory (GCLM), GCLM (gene 2730); experiment: LTEA_HepaRG_GCLM: Life Technologies and Expression Analysis (LTEA) Assay for Glutamate-cysteine ligase regulatory (GCLM) using HepaRG (AID 2283500)
In short: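 HepaRG, 48 h dosing, 100 uM top, half-log x8, 0.5% DMSO vehicle. Readout: GCLM mRNA by TaqMan qRT-PCR, housekeeping-normalized (ACTB/GAPDH/POLR2A). Curves fit bidirectionally vs DMSO baseline.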

[2] = read-out: Heat shock 70 kDa protein 1 (HSPA1A), gene 3303; experiment: LTEA_HepaRG_HSPA1A: Life Technologies and Expression Analysis (LTEA) Assay for Heat shock 70 kDa protein 1 (HSPA1A) using HepaRG (AID 2283502)
In short: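 HepaRG, 48 h exposure, 8-pt half-log CRC from 100 uM in 0.5% DMSO, duplicates. Readout: TaqMan qRT-PCR of HSPA1A mRNA, housekeeping-normalized (ACTB/GAPDH/POLR2A). Bidirectional fit vs 0.5% DMSO baseline.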

[3] = read-out: 3-Hydroxy-3-Methylglutaryl-CoA Synthase 2 (HMGCS2), HMGCS2 (gene 3158); experiment: LTEA_HepaRG_HMGCS2: Life Technologies and Expression Analysis (LTEA) Assay for 3-Hydroxy-3-Methylglutaryl-CoA Synthase 2 (HMGCS2) using HepaRG (AID 2283504)
In short: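 Readout is HMGCS2 transcript by qRT-PCR, housekeeping-normalised (ACTB/GAPDH/POLR2A) and fitted bidirectionally against 0.5% DMSO. Differentiated HepaRG cells received chemicals 48 h, duplicate wells, eight half-log concentrations topping at 100 uM.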

HGF (gene 3082) = experiment: LTEA_HepaRG_HGF: Life Technologies and Expression Analysis (LTEA) Assay for Hepatocyte Growth Facto (HGF) using HepaRG (AID 2283505)
In short: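 HGF transcript was quantified by TaqMan qRT-PCR against three housekeeping genes after 48 h treatment of HepaRG cells. Exposure ran in duplicate over eight half-log steps topping at 100 uM in 0.5% DMSO vehicle.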

[4] = read-out: Insulin Like Growth Factor 1 (IGF1), IGF1 (gene 3479); experiment: LTEA_HepaRG_IGF1: Life Technologies and Expression Analysis (LTEA) Assay for Insulin Like Growth Factor 1 (IGF1) using HepaRG (AID 2283506)
In short: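 qRT-PCR readout of IGF1 mRNA, normalized to three housekeeping genes, after 48 h chemical exposure of HepaRG cells. Concentrations: 8-point half-log series, top 100 uM, 0.5% DMSO vehicle. Gain or loss fitted against DMSO baseline.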

[5] = read-out: Intercellular Adhesion Molecule 1 (ICAM1), ICAM1 (gene 3383); experiment: LTEA_HepaRG_ICAM1: Life Technologies and Expression Analysis (LTEA) Assay for Intercellular Adhesion Molecule 1 (ICAM1) using HepaRG (AID 2283507)
In short: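 ICAM1 transcript levels measured by qRT-PCR, normalized to three housekeeping genes (ACTB, GAPDH, POLR2A), after 48 h chemical exposure of HepaRG cells. Duplicate eight-point half-log series from 100 uM in 0.5% DMSO; gain or loss fitted against vehicle.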

[6] = read-out: Insulin-like growth factor-binding protein 1 (IGFBP1), IGFBP1 (gene 3484); experiment: LTEA_HepaRG_IGFBP1: Life Technologies and Expression Analysis (LTEA) Assay for Insulin-like growth factor-binding protein 1 (IGFBP1) using HepaRG (AID 2283508)
In short: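 Read-out is qRT-PCR transcript level normalized to three housekeeping genes, fitted in both directions against 0.5% DMSO. Differentiated HepaRG cells received eight half-log concentrations (top 100 uM) in duplicate for 48 h in serum-free induction medium.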

[7] = read-out: Interleukin 6 (IL6), IL6 (gene 3569); experiment: LTEA_HepaRG_IL6: Life Technologies and Expression Analysis (LTEA) Assay for Interleukin 6 (IL6) using HepaRG (AID 2283509)
In short: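 qRT-PCR read-out of IL6 transcript, normalized to three housekeeping genes, after 48 h chemical exposure of HepaRG cells; 8-point half-log series, top 100 uM, 0.5% DMSO vehicle. Bidirectional curve fitting against DMSO baseline.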

[8] = read-out: Interleukin 6 Receptor (IL6R), IL6R (gene 3570); experiment: LTEA_HepaRG_IL6R: Life Technologies and Expression Analysis (LTEA) Assay for Interleukin 6 Receptor (IL6R) using HepaRG (AID 2283510);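 as to AC50: differentiated human HepaRG liver cells in serum-free induction medium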
In short: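 HepaRG, 48 h exposure, 8-pt half-log series, top 100 uM, 0.5% DMSO vehicle, duplicates. Read-out: TaqMan qRT-PCR of IL6R transcript, housekeeping-gene normalized. Gain or loss fitted relative to DMSO baseline.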

[9] = read-out: Potassium channel subfamily K member 1 (KCNK1), KCNK1 (gene 3775); experiment: LTEA_HepaRG_KCNK1: Life Technologies and Expression Analysis (LTEA) Assay for Potassium channel subfamily K member 1 (KCNK1) using HepaRG (AID 2283511)
In short: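 HepaRG, 48 h exposure, 8-pt half-log series top 100 uM, 0.5% DMSO vehicle, duplicates. Readout: KCNK1 transcript by qRT-PCR (Fluidigm array), housekeeping-normalized; bidirectional curve fit relative to DMSO baseline.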

[10] = read-out: JUN Transcription Factor, JUN (gene 3725); experiment: LTEA_HepaRG_JUN: Life Technologies and Expression Analysis (LTEA) Assay for JUN Transcription Factor using HepaRG (AID 2283513)
In short: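 HepaRG, 48 h exposure, 8-pt half-log series top 100 uM, 0.5% DMSO, duplicate. JUN mRNA by qRT-PCR (Fluidigm), housekeeping-normalized (ACTB/GAPDH/POLR2A); bidirectional curve fit vs DMSO baseline.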

[11] = read-out: Lipase C (LIPC), LIPC (gene 3990); experiment: LTEA_HepaRG_LIPC: Life Technologies and Expression Analysis (LTEA) Assay for Lipase C (LIPC) using HepaRG (AID 2283514)
In short: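 HepaRG, 48 h exposure, 8-pt half-log series from 100 uM in 0.5% DMSO, duplicates. Readout: LIPC mRNA by Fluidigm qRT-PCR, housekeeping-normalized (ACTB/GAPDH/POLR2A). Gain or loss fitted bidirectionally against DMSO baseline.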

[12] = read-out: Lipoprotein lipase (LPL), LPL (gene 4023); experiment: LTEA_HepaRG_LPL: Life Technologies and Expression Analysis (LTEA) Assay for Lipoprotein lipase (LPL) using HepaRG (AID 2283515)
In short: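 HepaRG, 48 h exposure, 8-pt half-log dilutions from 100 uM, 0.5% DMSO vehicle, duplicates; qRT-PCR (Fluidigm array) of LPL mRNA vs housekeeping genes; bidirectional curve fit relative to DMSO baseline.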

[13] = read-out: MicroRNA 122 (MIR122), gene 406906; experiment: LTEA_HepaRG_MIR122: Life Technologies and Expression Analysis (LTEA) Assay for MicroRNA 122 (MIR122) using HepaRG (AID 2283516); also: the transcript read is the microRNA miR-122
In short: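 qRT-PCR read-out (TaqMan, Fluidigm array), normalized to three housekeeping genes; HepaRG cells dosed 48 h at 8 concentrations up to 100 uM in 0.5% DMSO, duplicate; gain or loss fitted against DMSO baseline.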

[14] = read-out: matrix metalloproteinase-10 (MMP10), MMP10 (gene 4319); experiment: LTEA_HepaRG_MMP10: Life Technologies and Expression Analysis (LTEA) Assay for matrix metalloproteinase-10 (MMP10) using HepaRG (AID 2283517)
In short: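 Transcript levels come from Fluidigm qRT-PCR normalized to three housekeeping genes, with curves fitted bidirectionally against 0.5% DMSO. Human HepaRG cells were dosed for 48 hours at concentrations up to 100 uM.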

MYC, MYC (gene 4609) = experiment: LTEA_HepaRG_MYC: Life Technologies and Expression Analysis (LTEA) Assay for MYC using HepaRG (AID 2283518)
In short: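 MYC transcript changes, up or down relative to 0.5% DMSO, from TaqMan qRT-PCR normalized to three housekeeping genes. Human HepaRG cultures received chemicals for 48 h at eight half-log concentrations up to 100 uM, in duplicate.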

[15] = read-out: matrix metalloproteinase-3 (MMP3), MMP3 (gene 4314); experiment: LTEA_HepaRG_MMP3: Life Technologies and Expression Analysis (LTEA) Assay for matrix metalloproteinase-3 (MMP3) using HepaRG (AID 2283519)
In short: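 qRT-PCR read-out of MMP3 mRNA (normalised to three housekeeping genes) in HepaRG liver cells after 48 h chemical exposure; 8-point half-log series, top 100 uM, 0.5% DMSO vehicle. Bidirectional curve fitting against DMSO baseline.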

[16] = read-out: Glutathione S-transferase M3 (GSTM3), GSTM3 (gene 2947); experiment: LTEA_HepaRG_GSTM3: Life Technologies and Expression Analysis (LTEA) Assay for Glutathione S-transferase M3 (GSTM3) using HepaRG (AID 2283501)
In short: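 GSTM3 transcript levels came from Fluidigm TaqMan qRT-PCR normalized to three housekeeping genes, fitted in both directions against DMSO. HepaRG cultures received chemicals for 48 h in serum-free induction medium (0.5% DMSO), 8 half-log concentrations up to 100 uM, duplicate.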

[17] = read-out: Hypoxia-inducible factor 1-alpha (Homo sapiens) (UniProt Q16665); experiment: LTEA_HepaRG_HIF1A: Life Technologies and Expression Analysis (LTEA) Assay for Hypoxia-inducible factor 1 (HIF1A) Trancription factor using HepaRG (AID 2283503)
In short: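 Gain- or loss-of-signal HIF1A mRNA changes are fitted against a DMSO baseline. HepaRG cultures receive eight concentrations, highest 100 uM, for 48 h in serum-free induction medium with 0.5% DMSO.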

[18] = read-out: Keratin 19 (KRT19), KRT19 (gene 3880); experiment: LTEA_HepaRG_KRT19: Life Technologies and Expression Analysis (LTEA) Assay for Keratin 19 (KRT19) using HepaRG (AID 2283512)
In short: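 KRT19 transcript measured by TaqMan qRT-PCR, referenced to three housekeeping genes, after HepaRG cells received test chemicals for 48 h. Eight half-log concentrations, top 100 uM, 0.5% DMSO vehicle; increases and decreases both fitted.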

Measured: AC50

Hypoxia-inducible factor 1-alpha (Homo sapiens), sequence (Q16665 whole entry, looked up): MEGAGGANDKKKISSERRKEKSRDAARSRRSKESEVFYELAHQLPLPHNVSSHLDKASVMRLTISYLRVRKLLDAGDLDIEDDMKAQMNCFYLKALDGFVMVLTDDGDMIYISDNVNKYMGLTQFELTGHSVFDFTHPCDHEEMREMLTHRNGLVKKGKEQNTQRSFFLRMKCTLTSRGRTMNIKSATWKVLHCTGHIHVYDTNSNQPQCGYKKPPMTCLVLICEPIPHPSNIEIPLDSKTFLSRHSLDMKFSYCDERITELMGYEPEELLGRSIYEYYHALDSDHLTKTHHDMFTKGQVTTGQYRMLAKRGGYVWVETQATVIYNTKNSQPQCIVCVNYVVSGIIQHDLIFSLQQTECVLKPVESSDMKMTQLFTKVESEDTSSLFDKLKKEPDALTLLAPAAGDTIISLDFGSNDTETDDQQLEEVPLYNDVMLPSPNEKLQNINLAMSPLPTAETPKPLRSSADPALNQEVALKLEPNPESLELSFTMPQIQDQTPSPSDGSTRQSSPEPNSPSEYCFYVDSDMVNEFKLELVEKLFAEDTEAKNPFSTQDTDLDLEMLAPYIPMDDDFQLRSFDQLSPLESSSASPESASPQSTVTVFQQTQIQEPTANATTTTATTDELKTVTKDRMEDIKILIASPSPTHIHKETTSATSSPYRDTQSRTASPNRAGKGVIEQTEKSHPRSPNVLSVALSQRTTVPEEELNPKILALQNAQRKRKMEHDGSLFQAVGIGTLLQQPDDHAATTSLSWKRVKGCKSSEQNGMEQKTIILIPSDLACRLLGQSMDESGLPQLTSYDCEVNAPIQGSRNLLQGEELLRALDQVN

CC(C)OC(=O)Nc1cccc(Cl)c1
not listed: [16] | [17] | [18]
inactive: all other assays above

O=C(O)C(F)(F)C(F)(F)C(F)(F)C(F)(F)C(F)(F)C(F)(F)C(F)(F)F
active: [2] 50 µM | [3] 15.2 µM and 7.54 µM
inactive: [1] | [2] | HGF (gene 3082) | [4] | [5] | [6] | [7] | [8] | [9] | [10] | [11] | [12] | [13] | [14] | MYC, MYC (gene 4609) | [15]

Oc1cc(Cl)ccc1Oc1ccc(Cl)cc1Cl
inactive: [1] | [2] | [3] | HGF (gene 3082) | [4] | [5] | [6] | [7] | [8] | [9] | [10] | [11] | [12] | [13] | [14] | MYC, MYC (gene 4609) | [15]
active: [1] 89.6 µM | [3] 82.8 µM | HGF (gene 3082) 51 µM | [4] 69 µM | [6] 71.9 µM | [7] 81.3 µM | [8] 51 µM | [11] 78.7 µM | [12] 86.4 nM and 51 µM | [13] 82.3 µM | [14] 89 µM | MYC, MYC (gene 4609) 83.5 µM | [15] 51 µM

CNC(=O)/C=C(\C)OP(=O)(OC)OC
not listed: [17] | [18]
inactive: all other assays above

CN1CSC(=S)N(C)C1
not listed: [16] | [18]
inactive: all other assays above

CNC(=O)Oc1cccc(N=CN(C)C)c1
not listed: [16]
inactive: all other assays above

O=S1OCC2C(CO1)C1(Cl)C(Cl)=C(Cl)C2(Cl)C1(Cl)Cl (stereo unspecified)
active: [1] 50 µM | [3] 77.3 µM | [4] 42.2 µM | [6] 83.4 µM | [8] 11.4 µM | [11] 62.7 µM | [12] 87.5 µM | [13] 89.1 µM | MYC, MYC (gene 4609) 77.5 µM
inactive: [16] | [2] | HGF (gene 3082) | [5] | [7] | [9] | [10] | [14] | [15]

O=S(=O)(O)C(F)(F)C(F)(F)C(F)(F)C(F)(F)C(F)(F)C(F)(F)C(F)(F)C(F)(F)F
inactive: [1] | [2] | [3] | HGF (gene 3082) | [5] | [6] | [7] | [8] | [9] | [10] | [11] | [12] | [13] | [14] | [15]
active: [2] 19.9 µM | [3] 83.8 µM and 92.2 µM and 81.5 µM | [6] 77.6 µM and 50 µM | [8] 82.9 µM and 90 µM | [11] 76 µM and 50 µM and 48 µM | [12] 61.1 µM | [13] 82.5 µM and 84.5 µM and 48 µM | [14] 87.5 µM and 83.7 µM | MYC, MYC (gene 4609) 50 µM [middle of 4 runs]

CC(C)(C)C(O)C(Oc1ccc(Cl)cc1)n1cncn1 (stereo unspecified)
active: [3] 21 µM and 32.8 µM and 21.6 µM | [4] 16 µM and 23.4 µM and 14.4 µM | [8] 50 µM | [15] 50 µM
inactive: [1] | [16] | [2] | HGF (gene 3082) | [5] | [6] | [7] | [8] | [9] | [10] | [11] | [12] | [13] | [14] | MYC, MYC (gene 4609) | [15]

COP(=S)(OC)Oc1ccc(SC)c(C)c1
active: [1] 0.244 µM | [15] 50 µM
not listed: [17]
inactive: all other assays above
